Reference: PubChem BioAssay AID489008 (National Center for Advancing Translational Sciences (NCATS), 2010)
Records with an inconclusive call do not appear. Active and inactive are the calls of the source. Calls come from the whole dose curve; as a rule, active = well fitted inhibition curve with a large enough effect; inconclusive = small, poorly fitted or top-dose-only effect; inactive = flat fitted curve, though single readings scatter.

The compounds below were run against Ferritin light chain (Equus caballus) (UniProt P02791) (assay: Confirmation Assay for Identification of Novel General Anesthetics). Settings: apoferritin 1-aminoanthracene fluorescence displacement.
Procedure, shortened: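 Horse apoferritin (10 uM) pre-loaded with 1-AMA (50% saturated, PBS) exposed to compounds 10 min at room temperature; loss of 1-AMA fluorescence (380/535 nm) scaled between free and bound ligand, curves fitted with Hill equation.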
Note: nearly all actives have a fitted effect of over 40% in size.
Potency is the fitted concentration of half-maximal effect.

Chain of Ferritin light chain (Equus caballus) (P02791 2-175 limits assumed): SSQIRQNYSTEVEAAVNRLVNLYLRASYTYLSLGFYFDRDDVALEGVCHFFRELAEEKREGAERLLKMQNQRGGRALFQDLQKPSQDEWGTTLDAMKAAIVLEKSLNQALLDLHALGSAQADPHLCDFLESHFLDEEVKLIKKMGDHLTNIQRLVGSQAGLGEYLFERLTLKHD

How did the Potency turn out when CCCCCc1ccc(C2=NNC(=O)CC2)cc1 was run?
The Potency was 28.2 µM (active).

How did the Potency turn out when O=S(=O)(Nc1ccc2c(c1)CCC2)c1cccs1 was run?
The Potency was 17.8 µM (active).

Cc1ccc(NC(=O)COC(=O)CSC(=S)N2CCOCC2)cc1 was tested. Which Potency did it give?
The Potency was 15.8 µM (active).

Cc1csc(Nc2ccc(Cl)cc2)n1 was tested. Which Potency did it give?
Its Potency is 31.6 µM (active).

For COc1ccc(CNC(=O)COC(=O)CCC2CCCCC2)cc1, which Potency is on record?
The Potency was 15.8 µM (active).

With Oc1cccc(Oc2ncc(C(F)(F)F)cc2Cl)c1 as the compound, how does the Potency read?
The Potency was 7.94 µM (active).

With NC(=O)COC(=O)CC12CC3CC(CC(Br)(C3)C1)C2 as the compound, how does the Potency read?
Its Potency is 17.8 µM (active).

Which Potency does the source give for Cc1ccccc1CSc1nsc(N)n1 here?
The Potency was 17.8 µM (active).

How did the Potency turn out when O=C(CCc1ccccc1)Nc1cc(Cl)ccc1O was run?
The Potency was 6.31 µM (active).

With N#CC(Nc1ccccc1)c1ccccc1OCc1ccccc1 (stereo not drawn) as the compound, how does the Potency read?
The Potency was 35.5 µM (active).

Cc1ccc(NC(=O)N2CCCCCC2)cc1 was tested. Which Potency did it give?
The Potency was 12.6 µM (active).

For Cc1ccc(OCC(=O)N2CCCCCCC2)cc1C, which Potency is on record?
The Potency was 35.5 µM (active).

NS(=O)(=O)c1cccnc1Nc1cccc(C(F)(F)F)c1 was tested. Which Potency did it give?
The Potency was 10 µM (active).

How did the Potency turn out when Cc1ccc(-c2ccc(=O)n(CC(=O)NCc3ccco3)n2)cc1 was run?
Its Potency is 11.2 µM (active).

Which Potency does the source give for O=C(COC(=O)C(O)c1ccccc1)NC12CC3CC(CC(C3)C1)C2 (stereo not drawn) here?
Its Potency is 12.6 µM (active).

O=C(NC1C2CC3CC(C2)CC1C3)c1ccc(Br)o1 (stereo not drawn) was tested. Which Potency did it give?
Its Potency is 11.2 µM (active).

COc1cccc(NC(=O)Nc2nc(SC(C)(C)C)ns2)c1 was tested. Which Potency did it give?
Its Potency is 10 µM (active).

How did the Potency turn out when Cc1cccc(OCCC(=O)OCC(=O)N2CCc3ccccc32)c1 was run?
Its Potency is 10 µM (active).

How did the Potency turn out when O=[N+]([O-])c1ccc(CNc2cccc(Cl)c2)s1 was run?
Its Potency is 15.8 µM (active).

With O=C(CCC1CCCCC1)Nc1nncs1 as the compound, how does the Potency read?
The Potency was 15.8 µM (active).

How did the Potency turn out when O=C(CN1CCCC1)Nc1ccc(OCc2ccccc2)cc1 was run?
The Potency was 15.8 µM (active).

Which Potency does the source give for ClC1(Cl)CC1CSc1nc2ccccc2[nH]1 (stereo not drawn) here?
The Potency was 15.8 µM (active).

How did the Potency turn out when O=C(CSc1ccccn1)C12CC3CC(CC(C3)C1)C2 was run?
The Potency was 6.31 µM (active).

Which Potency does the source give for O=C(CSc1ccc(F)cc1)NC12CC3CC(CC(C3)C1)C2 here?
The Potency was 15.8 µM (active).

How did the Potency turn out when CNc1nc(C23CC4CC(CC(C4)C2)C3)cs1 was run?
Its Potency is 15.8 µM (active).

O=c1[nH]c(SCC2CCCCO2)nc2ccccc12 (stereo not drawn) was tested. Which Potency did it give?
The Potency was 14.1 µM (active).

How did the Potency turn out when N/C(Cc1ccc(Cl)cc1)=N\OC(=O)c1cccc2ccccc12 was run?
Its Potency is 8.91 µM (active).

For Cc1ccc(NCc2ccccc2O)cc1, which Potency is on record?
Its Potency is 14.1 µM (active).

How did the Potency turn out when Cc1ccc(C2=NN(CC(=O)NCc3cccs3)C(=O)CC2)cc1 was run?
Its Potency is 7.08 µM (active).

With O=S(=O)(NCCC1=CCCCC1)c1ccc(F)cc1 as the compound, how does the Potency read?
Its Potency is 8.91 µM (active).

Which Potency does the source give for CCOC(=O)c1c(C(C)(C)C)oc2ccc(O)cc12 here?
Its Potency is 39.8 µM (active).

For O=C(Oc1cccc(O)c1)C1CCCCC1, which Potency is on record?
The Potency was 11.2 µM (active).

How did the Potency turn out when Nn1cnc2sc3c(c2c1=O)CCC3 was run?
Its Potency is 31.6 µM (active).

O=C(COc1ccccc1)N1CCCCCCC1 was tested. Which Potency did it give?
Its Potency is 12.6 µM (active).

CC(C)c1ccc(NC(=O)C2CC3CCC2C3)cc1 (stereo not drawn) was tested. Which Potency did it give?
Its Potency is 31.6 µM (active).

Cc1ccccc1OCC(=O)N1CCCc2ccccc21 was tested. Which Potency did it give?
Its Potency is 17.8 µM (active).

Which Potency does the source give for N#Cc1ccccc1NCc1ccccc1 here?
Its Potency is 11.2 µM (active).

Which Potency does the source give for CC1CCCN(C(=O)Nc2ccc(Br)cc2Cl)C1 (stereo not drawn) here?
The Potency was 28.2 µM (active).
